Mdm2-MdmX inh – inhibitors of human Mdm2/MdmX interaction; O15151+Q00987; SaOS-2 split-luciferase Mdm2/MdmX complementation, luminescence; inhibition, % at 8 µM; 330,000 tested, 3% active;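 active = inhibition of at least 50% at 8 µM in the primary screen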
Target sequence (O15151 whole entry, looked up): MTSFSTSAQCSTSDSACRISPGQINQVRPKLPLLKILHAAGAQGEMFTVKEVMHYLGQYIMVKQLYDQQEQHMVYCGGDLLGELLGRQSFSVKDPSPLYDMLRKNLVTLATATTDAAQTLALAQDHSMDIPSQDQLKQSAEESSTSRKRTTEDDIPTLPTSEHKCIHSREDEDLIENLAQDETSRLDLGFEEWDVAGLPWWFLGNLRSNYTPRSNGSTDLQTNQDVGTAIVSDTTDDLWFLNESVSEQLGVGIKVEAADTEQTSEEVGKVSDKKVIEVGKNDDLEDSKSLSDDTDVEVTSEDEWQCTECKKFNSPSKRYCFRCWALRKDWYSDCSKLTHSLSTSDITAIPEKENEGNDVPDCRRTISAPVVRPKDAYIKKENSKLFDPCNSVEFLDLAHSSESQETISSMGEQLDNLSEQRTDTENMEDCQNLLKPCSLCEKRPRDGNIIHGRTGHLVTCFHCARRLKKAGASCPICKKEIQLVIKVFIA
Target sequence (Q00987 whole entry, looked up): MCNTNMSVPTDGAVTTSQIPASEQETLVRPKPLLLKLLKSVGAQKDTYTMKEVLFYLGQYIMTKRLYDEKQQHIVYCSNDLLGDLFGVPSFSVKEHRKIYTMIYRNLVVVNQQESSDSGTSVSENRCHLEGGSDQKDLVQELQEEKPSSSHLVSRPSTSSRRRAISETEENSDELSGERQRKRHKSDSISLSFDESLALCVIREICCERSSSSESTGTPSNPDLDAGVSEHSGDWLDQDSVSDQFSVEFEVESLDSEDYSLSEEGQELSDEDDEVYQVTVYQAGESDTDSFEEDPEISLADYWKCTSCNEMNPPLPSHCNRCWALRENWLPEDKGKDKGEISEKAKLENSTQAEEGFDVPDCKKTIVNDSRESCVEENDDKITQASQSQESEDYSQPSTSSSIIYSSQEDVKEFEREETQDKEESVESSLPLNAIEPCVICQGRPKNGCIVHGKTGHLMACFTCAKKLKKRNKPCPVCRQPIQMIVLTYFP
Gli-Sufu block – Gli-Sufu pathway antagonism | Sufu-KO-LIGHT fibroblasts, Gli luciferase reporter luminescence | inhibition, % at 5 µM | 340,000 tested, 0.74% active | AID 588413;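 active = inhibition above about 55%, limit read from the data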;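 note: 0% = DMSO-treated cells and 100% = wells with medium but no cells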
Jurkat NFkB inh – lowers PMA/ionomycin-induced NF-kB signal in Jurkat cells | AID 435003 | PMA/ionomycin-induced NF-kB luciferase reporter, luminescence | 330,000 tested, 0.53% active | inhibition, % at 4 µM; in the data active = inhibition above about 50%
Beta cell apopt – blocks beta cell apoptosis | INS-1E cytokine-induced death, ATP luminescence, 48 h; percent of positive-control rescue, neutral wells zero | protection from apoptosis, % (no concentration beside the values) | 300,000 tested, 0.8% active | AID 435005;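 active = Every replicate reaches about 75%, or at least half do and their mean reaches it too, limit read from the data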;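 note: 0% = cytokine-treated negative control wells and 100% = positive control rescue; higher means more ATP so stronger rescue from cytokine killing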
697 NFkB inh – lowers PMA/ionomycin-induced NF-kB signal in 697 B cells; 697 B-cell NF-kB luciferase reporter, 16 h; inhibition, % at 4 µM; 330,000 tested, 0.33% active; in the data active = inhibition above about 35%
CSC inhib – cancer stem cell inhibition; cancer stem cell-like cells viability, luminescence; inhibition, % at 7.5 µM; 300,000 tested, 1.1% active; AID 2717; in the data active = inhibition above about 75%; tested in HMLE shEcad cells
Jurkat NFkB conf – inhibitors of the PMA/ionomycin-induced NF-kB reporter in Jurkat cells, retest. shares compounds with Jurkat NFkB inh. 2,700 tested, 27% active. Jurkat NF-kB luciferase, 16 h. inhibition, % at 4 µM. AID 435020;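 active = inhibition reaching about 45% at 4 µM in either replicate, limit read from the data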;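 note: plate controls were PMA/ionomycin stimulated DMSO wells for no effect and unstimulated DMSO wells for full effect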
Mdm2 MdmX conf – human Mdm2/MdmX binding inhibition, confirmed; shares compounds with Mdm2-MdmX inh; luminescent assay; AID 489028; 10,000 tested, 55% active; inhibition, % at 8 µM; in the data active = inhibition above about 40%
FLuc counter – inhibits full-length luciferase, flagging false Mdm2/MdmX hits. SaOS-2 full-length luciferase counterscreen, luminescence. 6,200 tested, 77% active. inhibition, % at 8 µM. shares compounds with Mdm2-MdmX inh. AID 504607;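 active = mean inhibition at 8 µM reaching about 37%, which flags the compound as non-specific, limit read from the data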;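 note: p53-null SaOS-2 cells with luciferase driven by a doxycycline-inducible promoter; compound on cells about two nights before reading with doxycycline added after day one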
* = called active by the depositor. This is a sample that favours compounds with a hit; in the whole collection about 4.5% have one here.

How did CSc1nc(Oc2ccc3ccccc3c2)c2sccc2n1 do in these assays?
Mdm2-MdmX inh: 54.6*; Gli-Sufu block: -16.0; Jurkat NFkB inh: 63.9*; Beta cell apopt: 8.3; 697 NFkB inh: -34.3; CSC inhib: 66.8; Jurkat NFkB conf: 30.7; Mdm2 MdmX conf: 66.5*; FLuc counter: 42.6*

Results for CCOc1cc(C(=O)N2CCC(CC3CC(c4ccc(Cl)cc4)=NO3)(C(=O)NCC3CCCCC3)CC2)cc(OCC)c1OCC (centres undefined) ?
Mdm2-MdmX inh: 7.8; Gli-Sufu block: -28.1; Jurkat NFkB inh: 28.3; Beta cell apopt: 0.0; 697 NFkB inh: 1.2; CSC inhib: 8.9

What do the screens show for `O=S(=O)(Cc1ccccc1)N1CCNCC1`?
Mdm2-MdmX inh: -4.8; Gli-Sufu block: 5.0; Jurkat NFkB inh: -7.1; Beta cell apopt: -2.4; 697 NFkB inh: 3.9

What do the screens show for `O=C(N/N=C/c1ccc2c(c1)OCO2)c1cc(-c2ccncc2)nc2ccccc12`?
Mdm2-MdmX inh: 51.1*; Gli-Sufu block: 11.2; Jurkat NFkB inh: 57.3*; Beta cell apopt: 5.6; 697 NFkB inh: -36.3; CSC inhib: 72.4; Jurkat NFkB conf: 2.7; Mdm2 MdmX conf: 44.5*; FLuc counter: 58.9*

What do the screens show for `C=CCOC(=O)c1[nH]c2c(c1C)C(=O)CC(c1ccco1)C2` (centres undefined)?
Mdm2-MdmX inh: 63.3*; Gli-Sufu block: 53.7; Jurkat NFkB inh: 73.5*; Beta cell apopt: -15.5; 697 NFkB inh: -15.2; CSC inhib: 7.4; Jurkat NFkB conf: 50.0*; Mdm2 MdmX conf: 55.5*; FLuc counter: 86.2*

What do the screens show for `CCOC(=O)/C(C#N)=N/Nc1ccccc1C#N`?
Mdm2-MdmX inh: 11.5; Gli-Sufu block: 17.2; Jurkat NFkB inh: -5.8; Beta cell apopt: 8.4; 697 NFkB inh: -21.8; CSC inhib: -9.4

How did Cc1ccc(N=Cc2sc(O)c3ccccc23)c(C)c1 do in these assays?
Mdm2-MdmX inh: -58.8; Gli-Sufu block: -82.0; Jurkat NFkB inh: -40.1; Beta cell apopt: -1.5; 697 NFkB inh: -30.6; CSC inhib: 4.5

What do the screens show for `O=C(Nc1cnc2sccn2c1=O)c1ccc(Cl)cc1Cl`?
Mdm2-MdmX inh: -48.4; Gli-Sufu block: -24.4; Jurkat NFkB inh: -150.8; Beta cell apopt: -3.6; 697 NFkB inh: -175.7; CSC inhib: 1.0; Jurkat NFkB conf: -47.9

What do the screens show for `O=C(Nc1nc(-c2ccccc2)cs1)c1ccc(N2CCOCC2)c([N+](=O)[O-])c1`?
Mdm2-MdmX inh: 54.5*; Gli-Sufu block: 45.4; Jurkat NFkB inh: 52.2*; Beta cell apopt: 5.0; 697 NFkB inh: 11.9; CSC inhib: 45.2; Jurkat NFkB conf: 57.1*; Mdm2 MdmX conf: 52.0*; FLuc counter: 56.1*

What do the screens show for `O=S1(=O)Nc2c(ccc3cccnc23)-c2ccccc21`?
Mdm2-MdmX inh: 100.3*; Gli-Sufu block: 82.5*; Jurkat NFkB inh: 69.1*; Beta cell apopt: 30.9; 697 NFkB inh: -82.3; CSC inhib: 95.5*; Jurkat NFkB conf: 53.9*; Mdm2 MdmX conf: 96.7*; FLuc counter: 54.0*

Results for COc1cc(/C=C2/C(=O)NN(c3ccc(C)c(Cl)c3)C2=O)cc([N+](=O)[O-])c1O ?
Mdm2-MdmX inh: -9.1; Gli-Sufu block: -0.3; Jurkat NFkB inh: 6.5; Beta cell apopt: -0.7; 697 NFkB inh: 12.7; CSC inhib: 1.8

Results for CC(C)(C)OC(=O)NCc1ccc(CNC(=O)c2nc[nH]c2C(=O)N2CCN(C(=O)OC(C)(C)C)CC2)cc1 ?
Mdm2-MdmX inh: 33.3; Gli-Sufu block: 11.2; Jurkat NFkB inh: 7.8; Beta cell apopt: -4.0; 697 NFkB inh: -11.2; CSC inhib: -17.3

Screening results (PubChem BioAssay)
